Test in all cases: DAPPL (digital affinity profiling via proximity ligation, sequencing); 10 mM Tris-HCl pH 7.5, 50 mM NaCl, 1 mM DTT, 4% glycerol, room temperature, 30 min; GST-TFs on glutathione beads, 16-mer random dsDNA library, 0.1% formaldehyde crosslink after washing; high values mean tight binding
Common to all, as to conditions: protein: recombinant; tags: N-terminal GST; dsDNA, one strand shown

One experiment has as its target T1, FLI1 (Homo sapiens, UniProt Q01543 1-452).
T1 sequence: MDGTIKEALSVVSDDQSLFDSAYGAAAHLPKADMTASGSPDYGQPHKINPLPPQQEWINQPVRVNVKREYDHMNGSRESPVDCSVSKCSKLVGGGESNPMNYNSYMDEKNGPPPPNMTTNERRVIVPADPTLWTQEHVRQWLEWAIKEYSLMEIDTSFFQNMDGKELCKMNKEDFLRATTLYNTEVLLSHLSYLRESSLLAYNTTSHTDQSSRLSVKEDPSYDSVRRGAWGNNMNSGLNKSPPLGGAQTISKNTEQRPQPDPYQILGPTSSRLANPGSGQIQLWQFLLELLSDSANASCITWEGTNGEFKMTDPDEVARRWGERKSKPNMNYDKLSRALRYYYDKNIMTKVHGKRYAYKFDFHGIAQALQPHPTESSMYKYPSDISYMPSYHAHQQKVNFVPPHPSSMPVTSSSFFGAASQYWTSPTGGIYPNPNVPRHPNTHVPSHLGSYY
In short, it runs like this:
(§1)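 After expression in yeast as GST fusions, human transcription factors were bound to glutathione beads, DNA-barcoded and mixed with a tag-only sample. The pools were incubated with 200 nmole of a 16-mer random double-stranded DNA library in Tris/NaCl/DTT/glycerol buffer (30 min, room temperature), washed and crosslinked with 0.1% formaldehyde. Proximity ligation with BsaI/T4 ligase ran for 1 h at 37 °C, before PCR amplification and sequencing on an Illumina NextSeq500. Binding signal is a hexamer's read frequency for a factor divided by its frequency for the tag-only sample.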

The next experiment deals with T2, ELK1 (Homo sapiens, UniProt P19419 1-428).
T2 sequence: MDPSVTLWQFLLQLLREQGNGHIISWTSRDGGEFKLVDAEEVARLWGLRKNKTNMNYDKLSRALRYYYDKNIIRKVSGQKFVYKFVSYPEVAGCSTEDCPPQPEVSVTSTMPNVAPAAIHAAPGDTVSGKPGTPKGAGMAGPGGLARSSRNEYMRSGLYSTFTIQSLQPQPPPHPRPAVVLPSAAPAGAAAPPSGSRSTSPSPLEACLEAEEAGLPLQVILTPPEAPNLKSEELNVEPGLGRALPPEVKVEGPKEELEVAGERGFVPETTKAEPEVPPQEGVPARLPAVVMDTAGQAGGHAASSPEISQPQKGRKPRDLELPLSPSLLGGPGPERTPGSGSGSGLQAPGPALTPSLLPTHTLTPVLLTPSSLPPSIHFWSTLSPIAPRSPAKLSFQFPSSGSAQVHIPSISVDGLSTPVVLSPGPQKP
The procedure, abridged: as §1

Another experiment concerns the target T3, GABPA (Homo sapiens, UniProt Q06546 1-454).
T3 sequence: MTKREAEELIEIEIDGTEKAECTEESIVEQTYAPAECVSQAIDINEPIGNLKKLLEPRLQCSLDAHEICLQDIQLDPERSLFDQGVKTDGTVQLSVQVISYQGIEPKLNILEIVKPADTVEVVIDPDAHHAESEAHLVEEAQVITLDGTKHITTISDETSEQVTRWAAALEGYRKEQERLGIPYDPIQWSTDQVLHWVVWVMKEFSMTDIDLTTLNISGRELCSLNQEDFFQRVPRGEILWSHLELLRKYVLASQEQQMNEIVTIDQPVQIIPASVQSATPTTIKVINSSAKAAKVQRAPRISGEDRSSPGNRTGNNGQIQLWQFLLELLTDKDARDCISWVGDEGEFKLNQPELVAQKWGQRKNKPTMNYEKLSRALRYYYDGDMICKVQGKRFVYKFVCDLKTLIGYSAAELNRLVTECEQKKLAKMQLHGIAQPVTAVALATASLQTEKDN
In short, it runs like this:
as §1

The next experiment addresses T4, ERG (Homo sapiens, UniProt P11308 1-479).
T4 sequence: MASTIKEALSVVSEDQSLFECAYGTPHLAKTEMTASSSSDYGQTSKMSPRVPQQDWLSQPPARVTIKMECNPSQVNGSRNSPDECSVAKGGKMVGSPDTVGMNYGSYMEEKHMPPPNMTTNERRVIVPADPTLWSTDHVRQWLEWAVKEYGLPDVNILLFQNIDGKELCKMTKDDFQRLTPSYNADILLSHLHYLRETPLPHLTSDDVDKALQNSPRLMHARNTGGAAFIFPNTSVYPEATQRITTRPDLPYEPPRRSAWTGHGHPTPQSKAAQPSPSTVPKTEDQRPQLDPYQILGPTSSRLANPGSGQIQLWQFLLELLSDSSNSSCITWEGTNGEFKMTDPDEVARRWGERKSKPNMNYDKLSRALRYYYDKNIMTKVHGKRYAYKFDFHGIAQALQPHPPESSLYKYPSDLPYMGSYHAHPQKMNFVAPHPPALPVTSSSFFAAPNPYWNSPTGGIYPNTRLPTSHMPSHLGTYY
The procedure, abridged: as §1

The target in the next experiment is T5, EHF (Homo sapiens, UniProt Q9NZC4 1-300).
T5 sequence: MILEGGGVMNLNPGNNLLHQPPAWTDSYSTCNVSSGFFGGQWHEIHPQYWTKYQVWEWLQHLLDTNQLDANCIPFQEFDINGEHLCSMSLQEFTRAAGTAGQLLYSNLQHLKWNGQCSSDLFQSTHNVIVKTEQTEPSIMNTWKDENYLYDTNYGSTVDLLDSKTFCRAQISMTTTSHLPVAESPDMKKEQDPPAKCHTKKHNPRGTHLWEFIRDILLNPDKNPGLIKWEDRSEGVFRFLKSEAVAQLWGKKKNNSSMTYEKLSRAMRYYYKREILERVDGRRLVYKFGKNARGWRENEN
In short, it runs like this:
as §1

A further experiment deals with SPI1 (Homo sapiens, UniProt P17947 1-270). In short, it runs like this: as §1
Another experiment deals with SPIB (Homo sapiens, UniProt Q01892 1-262). In short, it runs like this: as §1
Chain of SPIB (Q01892 whole entry): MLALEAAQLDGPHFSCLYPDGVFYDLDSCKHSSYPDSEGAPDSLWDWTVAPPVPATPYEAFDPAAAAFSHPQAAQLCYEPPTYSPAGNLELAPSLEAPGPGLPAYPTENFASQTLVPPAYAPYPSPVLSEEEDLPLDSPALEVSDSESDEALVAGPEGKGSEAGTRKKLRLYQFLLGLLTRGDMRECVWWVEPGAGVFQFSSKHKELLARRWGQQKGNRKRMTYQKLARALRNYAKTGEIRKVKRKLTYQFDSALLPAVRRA
For the next experiment, the target named is ETV5 (Homo sapiens, UniProt P41161 1-510). In short, it runs like this: as §1
Chain of ETV5 (P41161 whole entry): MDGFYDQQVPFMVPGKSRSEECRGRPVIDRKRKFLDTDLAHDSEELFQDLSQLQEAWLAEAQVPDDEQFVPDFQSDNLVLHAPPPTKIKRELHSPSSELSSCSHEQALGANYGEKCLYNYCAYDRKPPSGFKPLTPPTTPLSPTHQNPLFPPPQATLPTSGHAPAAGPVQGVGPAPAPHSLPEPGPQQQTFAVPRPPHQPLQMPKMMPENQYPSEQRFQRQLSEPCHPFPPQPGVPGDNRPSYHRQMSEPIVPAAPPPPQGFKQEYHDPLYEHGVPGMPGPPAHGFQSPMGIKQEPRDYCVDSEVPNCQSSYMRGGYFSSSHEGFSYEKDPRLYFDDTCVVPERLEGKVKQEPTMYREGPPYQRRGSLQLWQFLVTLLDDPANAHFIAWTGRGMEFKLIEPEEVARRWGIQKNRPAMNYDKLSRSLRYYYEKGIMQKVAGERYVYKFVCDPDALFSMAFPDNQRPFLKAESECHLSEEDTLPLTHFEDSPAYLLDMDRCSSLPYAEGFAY
In the next experiment the target is T6, SPIC (Homo sapiens, UniProt Q8N5J4 1-248).
T6 sequence: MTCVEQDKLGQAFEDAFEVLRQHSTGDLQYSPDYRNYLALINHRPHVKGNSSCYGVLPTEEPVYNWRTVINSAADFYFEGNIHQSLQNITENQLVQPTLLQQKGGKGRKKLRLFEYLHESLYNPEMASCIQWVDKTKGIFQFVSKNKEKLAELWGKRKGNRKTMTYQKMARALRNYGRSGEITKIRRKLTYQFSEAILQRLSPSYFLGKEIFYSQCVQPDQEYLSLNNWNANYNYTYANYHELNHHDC
The procedure, abridged:
as §1

In a further experiment the target is ELF4 (Homo sapiens, UniProt Q99607 1-663). The procedure, abridged: as §1
Chain of ELF4 (Q99607 whole entry): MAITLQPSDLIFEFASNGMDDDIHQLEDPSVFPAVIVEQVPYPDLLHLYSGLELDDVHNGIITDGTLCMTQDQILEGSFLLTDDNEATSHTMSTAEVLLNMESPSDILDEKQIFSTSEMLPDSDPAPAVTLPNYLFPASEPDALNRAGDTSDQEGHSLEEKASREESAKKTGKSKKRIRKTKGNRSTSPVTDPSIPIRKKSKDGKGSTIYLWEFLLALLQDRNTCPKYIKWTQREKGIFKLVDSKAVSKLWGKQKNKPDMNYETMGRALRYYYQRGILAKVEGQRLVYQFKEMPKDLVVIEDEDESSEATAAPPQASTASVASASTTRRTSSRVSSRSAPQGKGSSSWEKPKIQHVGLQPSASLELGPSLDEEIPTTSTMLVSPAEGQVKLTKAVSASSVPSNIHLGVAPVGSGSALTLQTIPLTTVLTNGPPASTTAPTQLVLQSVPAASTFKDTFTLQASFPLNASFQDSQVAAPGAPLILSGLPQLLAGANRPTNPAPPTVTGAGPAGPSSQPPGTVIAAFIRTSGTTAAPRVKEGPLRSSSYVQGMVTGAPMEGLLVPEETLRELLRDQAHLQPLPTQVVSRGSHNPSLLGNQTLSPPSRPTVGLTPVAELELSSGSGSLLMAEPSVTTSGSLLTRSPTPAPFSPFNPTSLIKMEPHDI
Another experiment concerns the target ETV1 (Homo sapiens, UniProt P50549 1-477). The procedure, abridged:
as §1

Another experiment deals with T7, ETV3L (Homo sapiens, UniProt Q6ZN32 1-361).
T7 sequence: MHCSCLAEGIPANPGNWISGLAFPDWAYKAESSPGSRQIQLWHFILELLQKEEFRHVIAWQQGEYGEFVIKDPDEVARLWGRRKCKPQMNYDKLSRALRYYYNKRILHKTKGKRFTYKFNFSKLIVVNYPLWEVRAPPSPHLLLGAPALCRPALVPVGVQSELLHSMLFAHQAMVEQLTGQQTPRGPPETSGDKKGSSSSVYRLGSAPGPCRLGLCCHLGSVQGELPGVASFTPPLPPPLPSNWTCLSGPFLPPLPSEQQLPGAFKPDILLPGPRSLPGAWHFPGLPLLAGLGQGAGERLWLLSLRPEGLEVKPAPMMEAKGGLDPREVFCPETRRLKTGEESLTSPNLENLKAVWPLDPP
In short, it runs like this:
as §1

Another experiment addresses T8, ETS2 (Homo sapiens, UniProt P15036 1-469).
T8 sequence: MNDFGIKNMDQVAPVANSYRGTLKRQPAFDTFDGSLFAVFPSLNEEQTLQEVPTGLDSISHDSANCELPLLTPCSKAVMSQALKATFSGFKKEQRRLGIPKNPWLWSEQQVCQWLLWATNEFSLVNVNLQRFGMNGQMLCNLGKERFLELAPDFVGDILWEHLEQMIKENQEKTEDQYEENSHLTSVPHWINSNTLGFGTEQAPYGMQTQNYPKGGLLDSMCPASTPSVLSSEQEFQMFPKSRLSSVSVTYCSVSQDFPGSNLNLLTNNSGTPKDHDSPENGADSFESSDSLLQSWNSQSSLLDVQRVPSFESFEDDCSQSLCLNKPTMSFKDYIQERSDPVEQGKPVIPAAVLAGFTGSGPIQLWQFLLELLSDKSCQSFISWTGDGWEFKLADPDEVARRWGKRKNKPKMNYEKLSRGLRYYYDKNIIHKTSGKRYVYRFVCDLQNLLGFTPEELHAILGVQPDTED
The procedure, abridged:
as §1

Another experiment addresses T9, ETV3 (Homo sapiens, UniProt P41162-2 1-143).
T9 sequence: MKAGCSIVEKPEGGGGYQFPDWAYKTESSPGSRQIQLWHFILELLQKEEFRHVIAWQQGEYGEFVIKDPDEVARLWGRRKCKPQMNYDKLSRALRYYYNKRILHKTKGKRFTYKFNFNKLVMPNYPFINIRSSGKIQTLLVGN
The procedure, abridged: as §1

The next experiment addresses ETV6 (Homo sapiens, UniProt P41212 1-452). The procedure, abridged: as §1

Chain of ETV6 (P41212 whole entry): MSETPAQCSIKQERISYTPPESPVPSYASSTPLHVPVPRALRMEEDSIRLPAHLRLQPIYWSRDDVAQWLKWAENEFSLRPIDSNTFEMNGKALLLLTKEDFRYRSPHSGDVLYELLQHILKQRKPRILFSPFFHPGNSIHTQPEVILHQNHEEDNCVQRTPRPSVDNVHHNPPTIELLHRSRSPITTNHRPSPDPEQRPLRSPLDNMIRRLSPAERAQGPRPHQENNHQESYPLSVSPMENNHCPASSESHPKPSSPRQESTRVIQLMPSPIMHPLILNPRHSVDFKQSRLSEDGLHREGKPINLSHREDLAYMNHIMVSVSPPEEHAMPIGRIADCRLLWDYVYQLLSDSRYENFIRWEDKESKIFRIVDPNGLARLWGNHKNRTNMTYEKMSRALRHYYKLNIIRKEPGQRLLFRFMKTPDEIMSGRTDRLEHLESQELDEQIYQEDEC
Chain of ETV1 (P50549 whole entry): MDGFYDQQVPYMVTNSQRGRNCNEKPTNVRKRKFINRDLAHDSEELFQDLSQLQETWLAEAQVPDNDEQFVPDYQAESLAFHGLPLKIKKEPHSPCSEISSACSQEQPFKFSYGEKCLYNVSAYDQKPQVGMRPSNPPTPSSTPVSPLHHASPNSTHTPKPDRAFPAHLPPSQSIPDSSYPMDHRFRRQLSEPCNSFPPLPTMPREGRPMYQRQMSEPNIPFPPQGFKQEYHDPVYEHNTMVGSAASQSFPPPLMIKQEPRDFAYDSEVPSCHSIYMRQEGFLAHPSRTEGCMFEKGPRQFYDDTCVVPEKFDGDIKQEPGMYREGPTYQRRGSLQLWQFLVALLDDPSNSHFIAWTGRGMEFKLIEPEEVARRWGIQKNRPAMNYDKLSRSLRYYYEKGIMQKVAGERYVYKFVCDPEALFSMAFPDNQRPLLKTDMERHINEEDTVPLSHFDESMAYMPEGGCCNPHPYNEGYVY

With TGGTCA, the binding signal in the experiment with FLI1 was 1.11 fold enrichment (6-mer frequency, TF over GST control); with ELK1, 1 fold enrichment (6-mer frequency, TF over GST control); with GABPA, 1.17 fold enrichment (6-mer frequency, TF over GST control); in the experiment with ERG it was 1.06 fold enrichment (6-mer frequency, TF over GST control); in the experiment with EHF it was 1.01 fold enrichment (6-mer frequency, TF over GST control); in the experiment with SPI1 it was 1.05 fold enrichment (6-mer frequency, TF over GST control). Further, the binding signal with SPIB is 1.07 fold enrichment (6-mer frequency, TF over GST control); with ETV5, 1.02 fold enrichment (6-mer frequency, TF over GST control); in the experiment with SPIC it was 1.07 fold enrichment (6-mer frequency, TF over GST control); in the experiment with ELF4, 1.06 fold enrichment (6-mer frequency, TF over GST control); in the experiment with ETV1, 1.02 fold enrichment (6-mer frequency, TF over GST control); in the experiment with ETV3L, 1.1 fold enrichment (6-mer frequency, TF over GST control). The binding signal with ETS2 is 1.13 fold enrichment (6-mer frequency, TF over GST control); in the experiment with ETV3 it was 1.01 fold enrichment (6-mer frequency, TF over GST control); in the experiment with ETV6 it was 1.04 fold enrichment (6-mer frequency, TF over GST control).
